Test systems include SK-MEL-2 melanoma; EKVX NSCLC; SN12C renal; UO-31 renal; TK-10 renal; ACHN renal; CAKI-1 renal; A498 renal; CCRF-CEM leukemia; RPMI-8226 leukemia; OVCAR-5 ovarian; OVCAR-4 ovarian; SK-OV-3 ovarian; IGROV1 ovarian; OVCAR-3 ovarian; HS 578T breast; NCI/ADR-RES ovarian; MOLT-4 leukemia; SR leukemia; OVCAR-8 ovarian.
What all share (experiment): NCI-60 one-dose screen, 48 h (100 = growth as untreated, 0 = no growth, -100 = all killed)
What all share (settings): 10 µM unless noted

Compounds without any hit were thinned out: in the full panel of roughly 83,000, 20% have a hit.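 Single-dose data. Exposure time 48 hours. Values below 10 considered active.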 A number with no mark means an inactive call. Calls of active or inactive are those of the source.

With `O=C(NCc1cccnc1)c1cc(-c2csc3c(=O)cc(N4CCOCC4)oc23)cc2c1OCCO2`, the growth in the assay with SK-MEL-2 melanoma was 51.1%; in the assay with EKVX NSCLC it was 62.5%; with SN12C renal, 41.7%; with UO-31 renal, 30.3%; with TK-10 renal, 14.1%; in the assay with ACHN renal it was 34.5%. The growth with CAKI-1 renal was 31.1%; in the assay on A498 renal, 39.9%; in the assay on CCRF-CEM leukemia it was 39.6%; with RPMI-8226 leukemia, 9.21% (active); in the assay with OVCAR-5 ovarian, 31.3%; in the assay with OVCAR-4 ovarian it was 50.3%. The growth with SK-OV-3 ovarian is 8.37% (active); with IGROV1 ovarian, 7.23% (active); in the assay with OVCAR-3 ovarian it was 34.7%; in the assay on HS 578T breast it was 8.92% (active); in the assay with NCI/ADR-RES ovarian it was 89.3%.

Consider `CCOc1ccc(-c2nc3ccc(-c4nc5ccc(N6CCN(C)CC6)cc5[nH]4)cc3[nH]2)cc1OCC`, for which the growth with SK-MEL-2 melanoma was -17.5% (active); in the assay on EKVX NSCLC, 50.2%; in the assay on SN12C renal it was 20.8%; with UO-31 renal, 98.6%; in the assay with TK-10 renal, 91%; in the assay on ACHN renal, 81.9%. Moreover, the growth with CAKI-1 renal was 40.8%; in the assay with CCRF-CEM leukemia, 11.3%; in the assay with MOLT-4 leukemia, 9.04% (active); with SR leukemia it was 8.73% (active); with RPMI-8226 leukemia it was 45.8%; in the assay on OVCAR-8 ovarian it was 14.8%. Moreover, the growth was 44.4% with OVCAR-5 ovarian; 7.29% (active) with OVCAR-4 ovarian; 50.5% with IGROV1 ovarian; -13.3% (active) in the assay on OVCAR-3 ovarian; 11.1% in the assay on HS 578T breast; 104% in the assay on NCI/ADR-RES ovarian.

Regarding `O=C(CCl)N1c2cccc3cccc(c23)N(C(=O)CCl)C1c1cn(-c2ccccc2)nc1-c1cccc([N+](=O)[O-])c1`, the growth in the assay with SK-MEL-2 melanoma is 111%; in the assay with EKVX NSCLC it was 102%; in the assay on SN12C renal it was 93.5%; with UO-31 renal, 66.9%; in the assay with TK-10 renal it was 104%; in the assay on ACHN renal, 76.7%. Moreover, the growth with CAKI-1 renal is 92.5%; in the assay on CCRF-CEM leukemia, 8.63% (active); in the assay with MOLT-4 leukemia, 34.7%; in the assay on SR leukemia, 17.8%; with RPMI-8226 leukemia, -6.92% (active); in the assay with OVCAR-8 ovarian it was 79.3%. Moreover, the growth was 108% with OVCAR-5 ovarian; 96% in the assay on OVCAR-4 ovarian; 79.5% with IGROV1 ovarian; 61.6% with OVCAR-3 ovarian; 98.6% in the assay on HS 578T breast; 94.6% in the assay with NCI/ADR-RES ovarian.

Regarding `O=C(NC(=S)Nc1ccc(-c2nc3ccccc3[nH]2)cc1)c1ccc2ccccc2c1`, the growth in the assay on SK-MEL-2 melanoma was 98.2%; in the assay with EKVX NSCLC, 58.2%; with SN12C renal, 15.9%; with UO-31 renal, -84.4% (active); in the assay with TK-10 renal, -16.5% (active); in the assay on ACHN renal it was -0.473% (active). The growth with CAKI-1 renal is 24.5%; in the assay on CCRF-CEM leukemia it was 49.6%; with MOLT-4 leukemia, 59%; in the assay on SR leukemia it was 5.49% (active); in the assay with RPMI-8226 leukemia, -6.21% (active); with OVCAR-8 ovarian, 28.8%. Also, the growth in the assay on OVCAR-5 ovarian is 56.5%; in the assay with OVCAR-4 ovarian, -18.7% (active); in the assay with IGROV1 ovarian, 52.2%; with OVCAR-3 ovarian it was -45.2% (active); in the assay with HS 578T breast it was 11.3%; in the assay on NCI/ADR-RES ovarian, 28.8%.

Turning to `Cn1cc(-c2ccc3nc(-c4ccc(CC(=O)Nc5cc(C(C)(C)C)no5)cc4)cnc3c2)cn1`, the growth in the assay with SK-MEL-2 melanoma was 22.2% [30 µM]; in the assay with EKVX NSCLC, 26.1% [30 µM]; in the assay with SN12C renal, 3.38% [30 µM] (active); in the assay with UO-31 renal it was 7.7% [30 µM] (active); in the assay on TK-10 renal it was 63.5% [30 µM]; in the assay on ACHN renal it was 5.16% [30 µM] (active). For the same compound, the growth with CAKI-1 renal is 6.29% [30 µM] (active); with A498 renal it was -4.96% [30 µM] (active); in the assay with MOLT-4 leukemia, 22.1% [30 µM]; in the assay on SR leukemia it was 15.2% [30 µM]; with OVCAR-8 ovarian it was 31.5% [30 µM]; with OVCAR-5 ovarian, 44.8% [30 µM]. Moreover, the growth in the assay with OVCAR-4 ovarian is 28.7% [30 µM]; with SK-OV-3 ovarian, 11.2% [30 µM]; in the assay on IGROV1 ovarian, -2.97% [30 µM] (active); in the assay with OVCAR-3 ovarian, 29.6% [30 µM]; in the assay on HS 578T breast, 21.9% [30 µM]; in the assay on NCI/ADR-RES ovarian, 19.8% [30 µM].

On to `O=C(/C=C/C12c3ccccc3C(c3ccccc31)C1C(=O)N(c3ccc(Cl)cc3)C(=O)C12)c1ccccn1` (centres undefined), for which the growth was -19.2% (active) in the assay with SK-MEL-2 melanoma; -34.8% (active) in the assay on EKVX NSCLC; -44.8% (active) in the assay with SN12C renal; -98.5% (active) in the assay on UO-31 renal; -33.4% (active) in the assay with TK-10 renal; -35.4% (active) with ACHN renal. Moreover, the growth in the assay with CAKI-1 renal is -9.86% (active); with CCRF-CEM leukemia, 13.1%; with MOLT-4 leukemia it was 20%; in the assay on SR leukemia, 13.6%; in the assay with RPMI-8226 leukemia it was 3.98% (active); in the assay with OVCAR-8 ovarian it was 21.1%. For the same compound, the growth with OVCAR-5 ovarian is -43.3% (active); in the assay on OVCAR-4 ovarian, -6.96% (active); with IGROV1 ovarian it was -36.6% (active); in the assay with OVCAR-3 ovarian, -71.6% (active); with HS 578T breast, 13.9%; in the assay on NCI/ADR-RES ovarian, 8.16% (active).

`Cc1c(C)c2c(c(C)c1NC(=O)/C=C\C(=O)O)CCC(C)(CCCC(C)CCCC(C)CCCC(C)C)O2` (centres undefined): the growth in the assay with SK-MEL-2 melanoma was 27%; in the assay on EKVX NSCLC it was 74.3%; in the assay on SN12C renal, 50.6%; in the assay with UO-31 renal, 37.2%; in the assay on TK-10 renal, 43.6%; in the assay on ACHN renal, 45.5%. The growth in the assay with CAKI-1 renal was 46.8%; with CCRF-CEM leukemia, 13.6%; in the assay with MOLT-4 leukemia, 33.9%; in the assay on SR leukemia, 9.98% (active); with RPMI-8226 leukemia, 30.6%; in the assay on OVCAR-8 ovarian it was 35.9%. Besides, the growth with OVCAR-5 ovarian was 87.6%; in the assay on OVCAR-4 ovarian, 39.4%; with SK-OV-3 ovarian, 54.6%; with IGROV1 ovarian, 56.8%; with OVCAR-3 ovarian, 43.2%; in the assay with HS 578T breast it was 57.4%. For the same compound, the growth with NCI/ADR-RES ovarian was 43.1%.

With `O=C(/C=C/C12c3ccccc3C(c3ccccc31)C1C(=O)N(c3ccccc3)C(=O)C12)c1ccccc1` (centres undefined), the growth in the assay with SK-MEL-2 melanoma was 24.5%; in the assay on EKVX NSCLC it was 8.88% (active); with SN12C renal, 15%; in the assay on UO-31 renal, -77.5% (active); in the assay with TK-10 renal, 20.8%; in the assay on ACHN renal it was -15% (active). In addition, the growth was 45.8% in the assay on CAKI-1 renal; 9.95% (active) in the assay with CCRF-CEM leukemia; 11% in the assay on MOLT-4 leukemia; 14.2% with SR leukemia; 1% (active) in the assay with RPMI-8226 leukemia; 27.4% in the assay on OVCAR-8 ovarian. In addition, the growth with OVCAR-5 ovarian was -12.7% (active); in the assay on OVCAR-4 ovarian, 34.1%; in the assay on IGROV1 ovarian it was -24.5% (active); in the assay on OVCAR-3 ovarian, -61.9% (active); in the assay with HS 578T breast, 20.7%; in the assay on NCI/ADR-RES ovarian, 14.2%.

For the origin of these results see PubChem BioAssay (NCI).
